In the supplement of paper PMC10515830:
Counter-ions that a name gives are not always drawn.

How the values were obtained:
Settings in all cases: 10 µM; exposure time 6 h
[1] = tested on: Danio rerio larvae (5 dpf); test: difference in excitability vs DMSO (percentage points); higher = more excitable than DMSO
Procedure, shortened: (§1)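 Wild-type zebrafish larvae at 5 dpf were kept in 96-well plates and exposed for 6 h to 100 µL egg water holding library compound at a final concentration of 10 µM. From 3 h into exposure, the plates were held at 28.5 ℃ and photographed every 6 s through a 3-h programme of moving lines and 100 ms, 400Hz tones. Each behaviour was scored by Z-LaP Tracker, a DeepLabCut model, and averaged over 48 larvae per compound. Every value gives the compound mean minus the vehicle control mean, in percentage points.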

[2] = tested on: Danio rerio larvae (5 dpf); test: difference in startle response vs DMSO (percentage points); higher = stronger startle than DMSO
Procedure, shortened: as §1

[3] = tested on: Danio rerio larvae (5 dpf); test: difference in activity during first hour vs DMSO (percentage points); higher = more activity than DMSO
Procedure, shortened: as §1

[4] = tested on: Danio rerio larvae (5 dpf); test: difference in habituation to acoustic stimuli vs DMSO (percentage points); higher = more habituation than DMSO
Procedure, shortened: as §1

[5] = tested on: Danio rerio larvae (5 dpf); test: difference in combined optomotor response to red, green and blue moving lines vs DMSO (percentage points); higher = stronger optomotor response than DMSO
Procedure, shortened: as §1

Row | SMILES | difference in excitability [1] | difference in startle response [2] | difference in activity during first hour [3] | difference in habituation to acoustic stimuli [4] | difference [5]
1 | CC[C@H](C)[C@@H]1NC(=O)[C@H](Cc2ccc(O)cc2)NC(=O)[C@@H](N)CSSC[C@@H](C(=O)N2CCC[C@H]2C(=O)N[C@@H](CC(C)C)C(=O)NCC(N)=O)NC(=O)[C@H](CC(N)=O)NC(=O)[C@H](CCC(N)=O)NC1=O [Oxytocin (acetate)] | -2.14 | 1 | -5.61 | 2.03 | 4.29
2 | FCOC(C(F)(F)F)C(F)(F)F [Sevoflurane] | -1.7 | 2.93 | 0.0224 | 4.17 | -3.43
3 | O=C1c2c(O)ccc(O)c2C(=O)c2c(NCCNCCO)ccc(NCCNCCO)c21 [Mitoxantrone (hydrochloride)] | 8.92 | -11.2 | -16.2 | -16 | -15.4
4 | CCN(CC)CCOc1ccc(C(=C(Cl)c2ccccc2)c2ccccc2)cc1 [Clomiphene (citrate)] | -9.14 | 5.47 | -4.03 | -5.11 | -16.4
5 | CC(=O)Oc1c(C)cc(OCC(O)CNC(C)C)c(C)c1C (stereo not given) [Metipranolol (hydrochloride)] | 1.28 | 4.21 | -3.92 | 5.42 | 0.513
6 | CN(C)CCCN1c2ccccc2Sc2ccc(Cl)cc21 [Chlorpromazine (hydrochloride)] | 12.6 | -0.58 | 13.4 | -8.52 | 6.64
7 | CCCCCOc1ccc(-c2cc(-c3ccc(C(=O)N[C@H]4C[C@@H](O)[C@@H](O)NC(=O)[C@@H]5[C@@H](O)[C@@H](C)CN5C(=O)[C@H]([C@H](O)CC(N)=O)NC(=O)[C@H]([C@H](O)[C@@H](O)c5ccc(O)c(OS(=O)(=O)O)c5)NC(=O)[C@@H]5C[C@@H](O)CN5C(=O)[C@H]([C@@H](C)O)NC4=O)cc3)no2)cc1 [Micafungin (sodium salt)] | -4.69 | -8.33 | 19.8 | -1.44 | -1.06
8 | CC(=O)O[C@H]1C(=O)[C@@]2(C)[C@H]([C@H](OC(=O)c3ccccc3)[C@]3(O)C[C@H](OC(=O)[C@H](O)[C@@H](NC(=O)c4ccccc4)c4ccccc4)C(C)=C1C3(C)C)[C@]1(OC(C)=O)CO[C@@H]1C[C@@H]2O [Paclitaxel] | -11.7 | -1.74 | -4.46 | 3.51 | -2.9
9 | COC(=O)C1=C(C)NC(C)=C(C(=O)OC(C)C)C1c1cccc2nonc12 (stereo not given) [Isradipine] | 11.7 | -10.9 | -0.814 | -7.82 | -17.2
10 | Cc1cn[nH]c1 [Fomepizole] | -1.56 | -0.451 | 3.73 | 2.38 | -2.44
11 | Cc1cnc(C(=O)NCCc2ccc(S(=O)(=O)NC(=O)NC3CCCCC3)cc2)cn1 [Glipizide] | 0.585 | 1.17 | -9.11 | 5.88 | 8.81
12 | CN(C)CC(c1ccc(O)cc1)C1(O)CCCCC1 (racemic) [(±)-O-Desmethyl Venlafaxine] | 18.2 | -5.6 | -19.3 | -8.93 | -5.4
13 | Clc1ccc2nsnc2c1NC1=NCCN1 [Tizanidine (hydrochloride)] | 1.85 | 4.3 | -8.71 | 1.04 | -0.822
14 | COCCCC/C(=N\OCCN)c1ccc(C(F)(F)F)cc1 [Fluvoxamine (maleate)] | 13.2 | -1.76 | -21.1 | -3.73 | 5.3
15 | CO/N=C(\C(=O)N[C@@H]1C(=O)N2C(C(=O)[O-])=C(C[N+]3(C)CCCC3)CS[C@H]12)c1csc(N)n1 [Cefepime (hydrochloride hydrate)] | 1.19 | -0.767 | 1.35 | 1.3 | -1.46
16 | C[C@H](N)[C@H](O)c1cccc(O)c1 [Metaraminol (tartrate)] | 3.23 | 5.35 | -15.4 | -0.886 | -6.91
17 | CC(C)N(CCCCOCC(=O)NS(C)(=O)=O)c1cnc(-c2ccccc2)c(-c2ccccc2)n1 | 11.4 | 6.8 | -3.12 | 5.08 | 2.84
18 | CC[C@@H]1/C=C(\C)C[C@H](C)C[C@H](OC)[C@H]2O[C@@](O)(C(=O)C(=O)N3CCCC[C@H]3C(=O)O[C@H](/C(C)=C/[C@@H]3CC[C@H](Cl)[C@H](OC)C3)[C@H](C)[C@@H](O)CC1=O)[C@H](C)C[C@@H]2OC [Pimecrolimus] | 12 | -9.07 | 23 | -1.18 | -12.6
19 | CCN(CC)CC#CCOC(=O)C(O)(c1ccccc1)C1CCCCC1 (stereo not given) [Oxybutynin (hydrochloride)] | -4.54 | 8.08 | -11.4 | -8.53 | -10.5
20 | COCCCOc1ccnc(C[S+]([O-])c2nc3ccccc3[nH]2)c1C (stereo not given) [Rabeprazole (sodium salt)] | 2.22 | -0.57 | 7.69 | -4.65 | 15.4
21 | NNCCc1ccccc1 [Phenelzine (sulfate)] | -5.16 | 2.45 | -14.5 | 5.81 | 2.16
22 | COc1cc(Nc2c(C#N)cnc3cc(OCCCN4CCN(C)CC4)c(OC)cc23)c(Cl)cc1Cl [Bosutinib] | 10.4 | 1.86 | -11.7 | -5.15 | 2.77

Row | SMILES | difference in excitability [1] | difference in startle response [2] | difference in activity during first hour [3] | difference in habituation to acoustic stimuli [4] | difference [5]
23 | CC(N)C12CC3CC(CC(C3)C1)C2 (stereo not given) [Rimantadine (hydrochloride)] | 3.64 | -0.673 | -3.58 | 3.17 | -3.34
24 | COc1cccc2c1C(=O)c1c(O)c3c(c(O)c1C2=O)C[C@@](O)(C(=O)CO)C[C@@H]3O[C@H]1C[C@H](N)[C@@H](O)[C@H](C)O1 [Epirubicin (hydrochloride)] | 9.14 | 0.312 | -7.5 | 5.65 | 1.76
25 | COc1ccc(CC2c3cc(OC)c(OC)cc3CC[N+]2(C)CCC(=O)OCCCCCOC(=O)CC[N+]2(C)CCc3cc(OC)c(OC)cc3C2Cc2ccc(OC)c(OC)c2)cc1OC (stereo not given) [Atracurium (besylate)] | 5.62 | -4.13 | -9.46 | -3.02 | -3.83
26 | CN1CCC[C@H]1c1cccnc1 (racemic) [(±)-Nicotine] | 9.04 | -8.45 | 50 | -10.6 | -14.9
27 | CC(C)CN(C[C@@H](O)[C@H](Cc1ccccc1)NC(=O)O[C@H]1CCOC1)S(=O)(=O)c1ccc(N)cc1 [Amprenavir] | -3.12 | -6.45 | 6.71 | 0.569 | 7.88
28 | CC(C)NCC(O)COc1ccc(CCOCC2CC2)cc1 (stereo not given) [Betaxolol (hydrochloride)] | 2.57 | 2.31 | 11.4 | -2.52 | 6.22
29 | Nc1nnc(-c2cccc(Cl)c2Cl)c(N)n1 [Lamotrigine] | 4.96 | -1.15 | -6.88 | 4.75 | 8.87
30 | CCCCC(C)(O)C/C=C/[C@H]1[C@H](O)CC(=O)[C@@H]1CCCCCCC(=O)OC (mixture of isomers) [Misoprostol] | 9.78 | 0.222 | -2.79 | 7.1 | -1.41
31 | OC[C@@H](O)[C@@H](O)[C@H](O)[C@H](O)CO [D-Mannitol] | 1.16 | -0.914 | 5.26 | 3.53 | 4.85
32 | CN(C)CCC(c1ccc(Br)cc1)c1ccccn1 (stereo not given) [Brompheniramine (maleate)] | 4.19 | -2.92 | -11.7 | -3.69 | 7.28
33 | CC(=O)N(O)CCCCCNC(=O)CCC(=O)N(O)CCCCCNC(=O)CCC(=O)N(O)CCCCCN [Deferoxamine (mesylate)] | 4.87 | -4.66 | 10.3 | -2.2 | 2.91
34 | O=c1ccn([C@@H]2O[C@H](CO)[C@@H](O)[C@H]2O)c(=O)[nH]1 [Uridine] | -2.47 | -2.07 | 11.4 | -2.41 | 1.41
35 | CN(C)[C@@H]1C(O)=C(C(N)=O)C(=O)[C@@]2(O)C(O)=C3C(=O)c4c(O)cccc4[C@@](C)(O)[C@H]3C[C@@H]12 [Tetracycline (hydrochloride)] | 5.28 | 1.04 | 2.06 | -0.0493 | -5.79
36 | CCOc1ccc(Cc2cc([C@]34OC[C@](CO)(O3)[C@@H](O)[C@H](O)[C@H]4O)ccc2Cl)cc1 [Ertugliflozin] | 0.00277 | -5.35 | 3.38 | 4.89 | 1.51
37 | COC(=O)N[C@H](C(=O)N1CCC[C@H]1c1nc(-c2ccc3c(c2)O[C@@H](c2ccccc2)n2c-3cc3cc(-c4c[nH]c([C@@H]5CCCN5C(=O)[C@@H](NC(=O)OC)C(C)C)n4)ccc32)c[nH]1)C(C)C [Elbasvir] | 9.31 | -11.8 | 0.959 | 5.9 | 1.3
38 | O=C(O)c1cc(/N=N/c2ccc(S(=O)(=O)Nc3ccccn3)cc2)ccc1O [Sulfasalazine] | 11.1 | 2.87 | 12.9 | -2.35 | 4.25
39 | O=S(=O)(O)CCS [Mesna] | -4.43 | 2.29 | 12.8 | -1.88 | 6.5
40 | OC[C@H]1O[C@@H](n2cnc3c2N=CNC[C@H]3O)C[C@@H]1O [Pentostatin] | 4.36 | -6.74 | 2.27 | 0.584 | 3.35
41 | CC[C@H]1OC(=O)[C@H](C)[C@@H](O[C@H]2C[C@@](C)(OC)[C@@H](O)[C@H](C)O2)[C@H](C)[C@@H](O[C@@H]2O[C@H](C)C[C@H](N(C)C)[C@H]2O)[C@](C)(O)C[C@@H](C)C(=O)[C@H](C)[C@@H](O)[C@]1(C)O [Erythromycin] | 4.99 | -6.73 | 13.1 | -0.584 | 9.53
42 | CCCCCCOC(=O)CCC(=O)CN [Hexaminolevulinate (hydrochloride)] | 5.6 | 3.54 | 2.02 | 7.86 | 2.47
43 | O=C(O[C@H]1CN2CCC1CC2)N1CCc2ccccc2[C@@H]1c1ccccc1 [Solifenacin (succinate)] | 3.16 | -8.09 | 25.6 | -1.09 | 1.96
44 | CNCC[C@H](Oc1cccc2ccccc12)c1cccs1 [(S)-Duloxetine (hydrochloride)] | 4.76 | -1.86 | -21 | -3.34 | -11.3
